{"source": "the supplement of paper PMC8728848", "binders": {"B1": {"name": "SP15308C-bot-338-23-338 (Bacteroides ovatus) (protein)", "chain": "DEWTDEQFKQLISFKTQPGGWGVTDVHVRYANSAKYTYNLPVLVSGSTDNTDDRLVSFSLRDDTLDILNFEKFGNRPELYFRELPQKYYSFPKELTIPAGQSHALLPIEFSLDGLDDSQKWALPLKVCEDANGTYAVNPRKYYRTAVLRPILFNEFSGRFSGSSLLGTMAGESDIKFSSTEIKLNVVTDSIVFFYAGQRTEDYEDRINYKVFLQFTGDKVDSKKDLYKMKIWAENEKLKFNSYSTPTYKVSSEMDATKTYLKHTYIVISDIDFDFVDYTSVPNYEIEYNMKGGLSVSRDLDTRKPDEDQGSDSKWW"}}, "experiment_in_all_cases": "glycan array binding signal (z-score within array); higher = stronger binding", "conditions_in_all_cases": "glycan notation: IUPAC condensed, linker removed", "key": {"Fuc(a1-2)Gal": {"biological_target": "Fuc(a1-2)Gal", "how_it_was_run": "(§1)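 Negative Z-scores can be read as non-binding. The Z-score is calculated within each array and then averaged across arrays of one protein sequence at different concentrations or buffers and across linkers. Arrays, 3228 in all, were curated from the Consortium for Functional Glycomics database and kept only where the protein sequence was available.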"}, "[1]": {"biological_target": "Fuc(a1-2)Gal(b1-3)GlcNAc(b1-2)Man(a1-3)[Fuc(a1-2)Gal(b1-3)GlcNAc(b1-2)Man(a1-6)]Man(b1-4)GlcNAc(b1-4)GlcNAc", "how_it_was_run": "as §1"}, "[2]": {"biological_target": "Fuc(a1-2)Gal(b1-3)[Fuc(a1-4)]GlcNAc(b1-3)[Gal(b1-4)GlcNAc(b1-6)]Gal(b1-4)Glc", "how_it_was_run": "as §1"}, "[3]": {"biological_target": "Fuc(a1-2)Gal(b1-4)GlcNAc(b1-3)Gal(b1-4)GlcNAc(b1-2)Man(a1-3)[Fuc(a1-2)Gal(b1-4)GlcNAc(b1-3)Gal(b1-4)GlcNAc(b1-2)Man(a1-6)]Man(b1-4)GlcNAc(b1-4)GlcNAc", "how_it_was_run": "as §1"}, "Fuc(a1-2)Gal6S(b1-4)Glc": {"biological_target": "Fuc(a1-2)Gal6S(b1-4)Glc", "how_it_was_run": "as §1"}, "[4]": {"biological_target": "Fuc(a1-2)[GalNAc(a1-3)]Gal(b1-4)GlcNAc(b1-3)Gal(b1-4)GlcNAc(b1-3)Gal(b1-4)GlcNAc", "how_it_was_run": "as §1"}, "[5]": {"biological_target": "Fuc(a1-3)[Gal(b1-4)]GlcNAc", "how_it_was_run": "as §1"}, "[6]": {"biological_target": "Fuc(a1-3)[Gal(b1-4)]GlcNAc(b1-2)Man(a1-3)[Fuc(a1-3)[Gal(b1-4)]GlcNAc(b1-2)Man(a1-6)]Man(b1-4)GlcNAc(b1-4)[Fuc(a1-6)]GlcNAc", "how_it_was_run": "as §1"}, "Fuc(a1-4)GlcNAc": {"biological_target": "Fuc(a1-4)GlcNAc", "how_it_was_run": "as §1"}, "[7]": {"biological_target": "Gal(a1-3)Gal(b1-4)GlcNAc(b1-2)Man", "how_it_was_run": "as §1"}, "[8]": {"biological_target": "Gal(a1-3)Gal(b1-4)[Fuc(a1-3)]GlcNAc(b1-2)Man(a1-3)[Gal(a1-3)Gal(b1-4)[Fuc(a1-3)]GlcNAc(b1-2)Man(a1-6)]Man(b1-4)GlcNAc(b1-4)GlcNAc", "how_it_was_run": "as §1"}, "[9]": {"biological_target": "Gal(b1-3)GlcNAc(b1-3)Gal(b1-4)GlcNAc(b1-3)Gal(b1-4)GlcNAc(b1-2)[Gal(b1-3)GlcNAc(b1-3)Gal(b1-4)GlcNAc(b1-3)Gal(b1-4)GlcNAc(b1-6)]Man(a1-6)[Gal(b1-3)GlcNAc(b1-3)Gal(b1-4)GlcNAc(b1-3)Gal(b1-4)GlcNAc(b1-2)Man(a1-3)]Man(b1-4)GlcNAc(b1-4)[Fuc(a1-6)]GlcNAc", "how_it_was_run": "as §1"}, "[10]": {"biological_target": "Gal(b1-4)GlcNAc(b1-3)Gal(b1-4)GlcNAc(b1-2)Man(a1-3)[Gal(b1-4)GlcNAc(b1-3)Gal(b1-4)GlcNAc(b1-2)Man(a1-6)]Man(b1-4)GlcNAc(b1-4)GlcNAc", "how_it_was_run": "as §1"}, "[11]": {"biological_target": "Gal(b1-4)GlcNAc(b1-3)Gal(b1-4)GlcNAc(b1-3)Gal(b1-4)GlcNAc(b1-2)Man(a1-3)[Gal(b1-4)GlcNAc(b1-3)Gal(b1-4)GlcNAc(b1-3)Gal(b1-4)GlcNAc(b1-2)Man(a1-6)]Man(b1-4)GlcNAc(b1-4)GlcNAc", "how_it_was_run": "as §1"}, "[12]": {"biological_target": "Gal(b1-4)GlcNAc(b1-3)Gal(b1-4)GlcNAc(b1-3)Gal(b1-4)GlcNAc(b1-3)Gal(b1-4)GlcNAc(b1-3)Gal(b1-4)GlcNAc(b1-2)Man(a1-3)[Gal(b1-4)GlcNAc(b1-3)Gal(b1-4)GlcNAc(b1-3)Gal(b1-4)GlcNAc(b1-3)Gal(b1-4)GlcNAc(b1-3)Gal(b1-4)GlcNAc(b1-2)Man(a1-6)]Man(b1-4)GlcNAc(b1-4)GlcNAc", "how_it_was_run": "as §1"}, "[13]": {"biological_target": "Gal(b1-4)GlcNAc(b1-3)Gal(b1-4)GlcNAc(b1-3)Gal(b1-4)GlcNAc(b1-3)Gal(b1-4)GlcNAc(b1-3)Gal(b1-4)GlcNAc(b1-2)Man(a1-3)[Gal(b1-4)GlcNAc(b1-3)Gal(b1-4)GlcNAc(b1-3)Gal(b1-4)GlcNAc(b1-3)Gal(b1-4)GlcNAc(b1-3)Gal(b1-4)GlcNAc(b1-2)Man(a1-6)]Man(b1-4)GlcNAc(b1-4)[Fuc(a1-6)]GlcNAc", "how_it_was_run": "as §1"}, "[14]": {"biological_target": "Gal(b1-4)GlcNAc(b1-3)Gal(b1-4)GlcNAc(b1-3)Gal(b1-4)GlcNAc(b1-3)Gal(b1-4)GlcNAc(b1-3)Gal(b1-4)GlcNAc(b1-2)[Gal(b1-4)GlcNAc(b1-3)Gal(b1-4)GlcNAc(b1-3)Gal(b1-4)GlcNAc(b1-3)Gal(b1-4)GlcNAc(b1-3)Gal(b1-4)GlcNAc(b1-6)]Man(a1-6)[Gal(b1-4)GlcNAc(b1-3)Gal(b1-4)GlcNAc(b1-3)Gal(b1-4)GlcNAc(b1-3)Gal(b1-4)GlcNAc(b1-3)Gal(b1-4)GlcNAc(b1-2)Man(a1-3)]Man(b1-4)GlcNAc(b1-4)[Fuc(a1-6)]GlcNAc", "how_it_was_run": "as §1"}, "[15]": {"biological_target": "Gal(b1-4)GlcNAc(b1-3)Gal(b1-4)GlcNAc(b1-3)Gal(b1-4)GlcNAc(b1-3)Gal(b1-4)GlcNAc(b1-3)Gal(b1-4)GlcNAc(b1-3)Gal(b1-4)GlcNAc(b1-2)Man(a1-3)[Gal(b1-4)GlcNAc(b1-3)Gal(b1-4)GlcNAc(b1-3)Gal(b1-4)GlcNAc(b1-3)Gal(b1-4)GlcNAc(b1-3)Gal(b1-4)GlcNAc(b1-3)Gal(b1-4)GlcNAc(b1-2)Man(a1-6)]Man(b1-4)GlcNAc(b1-4)GlcNAc", "how_it_was_run": "as §1"}, "[16]": {"biological_target": "Gal(b1-4)GlcNAc(b1-6)GalNAc", "how_it_was_run": "as §1"}, "Gal3S(b1-4)Glc": {"biological_target": "Gal3S(b1-4)Glc", "how_it_was_run": "as §1"}, "Gal3S(b1-4)Glc6S": {"biological_target": "Gal3S(b1-4)Glc6S", "how_it_was_run": "as §1"}, "[17]": {"biological_target": "Gal3S(b1-4)[Fuc(a1-3)]Glc6S", "how_it_was_run": "as §1"}, "Gal6S(b1-4)GlcNAc6S": {"biological_target": "Gal6S(b1-4)GlcNAc6S", "how_it_was_run": "as §1"}, "[18]": {"biological_target": "GalNAc3S(b1-4)[Fuc(a1-3)]GlcNAc", "how_it_was_run": "as §1"}, "[19]": {"biological_target": "GlcNAc(a1-4)Gal(b1-3)GlcNAc", "how_it_was_run": "as §1"}}, "note": "The full list was thinned out, with the strongest signals kept by preference.", "data": [{"binder": "B1", "values": [{"measurement": "glycan array binding signal (z-score)", "setting": "Fuc(a1-2)Gal", "value": -0.164}, {"measurement": "glycan array binding signal (z-score)", "setting": "[1]", "value": 2.27}, {"measurement": "glycan array binding signal (z-score)", "setting": "[2]", "value": -0.476}, {"measurement": "glycan array binding signal (z-score)", "setting": "[3]", "value": 0.228}, {"measurement": "glycan array binding signal (z-score)", "setting": "Fuc(a1-2)Gal6S(b1-4)Glc", "value": 0.374}, {"measurement": "glycan array binding signal (z-score)", "setting": "[4]", "value": -0.548}, {"measurement": "glycan array binding signal (z-score)", "setting": "[5]", "value": -0.26}, {"measurement": "glycan array binding signal (z-score)", "setting": "[6]", "value": 2.11}, {"measurement": "glycan array binding signal (z-score)", "setting": "Fuc(a1-4)GlcNAc", "value": 2.58}, {"measurement": "glycan array binding signal (z-score)", "setting": "[7]", "value": -0.133}, {"measurement": "glycan array binding signal (z-score)", "setting": "[8]", "value": 1.61}, {"measurement": "glycan array binding signal (z-score)", "setting": "[9]", "value": 3.59}, {"measurement": "glycan array binding signal (z-score)", "setting": "[10]", "value": 1.12}, {"measurement": "glycan array binding signal (z-score)", "setting": "[11]", "value": 4.37}, {"measurement": "glycan array binding signal (z-score)", "setting": "[12]", "value": 2.06}, {"measurement": "glycan array binding signal (z-score)", "setting": "[13]", "value": 2.46}, {"measurement": "glycan array binding signal (z-score)", "setting": "[14]", "value": 6.22}, {"measurement": "glycan array binding signal (z-score)", "setting": "[15]", "value": 0.957}, {"measurement": "glycan array binding signal (z-score)", "setting": "[16]", "value": -0.147}, {"measurement": "glycan array binding signal (z-score)", "setting": "Gal3S(b1-4)Glc", "value": -0.591}, {"measurement": "glycan array binding signal (z-score)", "setting": "Gal3S(b1-4)Glc6S", "value": -0.188}, {"measurement": "glycan array binding signal (z-score)", "setting": "[17]", "value": 0.68}, {"measurement": "glycan array binding signal (z-score)", "setting": "Gal6S(b1-4)GlcNAc6S", "value": -0.622}, {"measurement": "glycan array binding signal (z-score)", "setting": "[18]", "value": -0.053}, {"measurement": "glycan array binding signal (z-score)", "setting": "[19]", "value": 0.674}]}]}
